D1 allo mod: D1 CRE-luciferase signal change, two-sided – cell-based, HEK293 D1, dopamine EC30, D1 allosteric modulator project, primary screen; D(1A) dopamine receptor (Homo sapiens), P21728; dopamine EC30 potentiation; actives deviate in either direction; B-score at 10 µM; 5.9% of 58,000 active;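 active = luminescence count or its row- and column-corrected plate score outside the 99.7% band of the plate's sample wells, on either side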
hDAT+cocaine: changed hDAT dopamine uptake under cocaine IC80, either direction, primary screen, cocaine antagonist project, cell-based, LLC-PK1 hDAT, [14C]-dopamine uptake, MLSMR | LLC-PK1 hDAT cells, [14C]-dopamine uptake with cocaine IC80; actives deviate in either direction | 1.3% of 110,000 active | Sodium-dependent dopamine transporter (Homo sapiens), Q01959 | B-score at 10 µM | AID 449768, 2010;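 active = Z score or B-score, a plate-position-corrected score, falls beyond the plate's 99.7% confidence bounds, in either direction; inactive = both scores lie inside the 99.7% bounds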
TNAP act DEA: human TNAP enzyme activators, primary screen, biochemical, luminescent, intermediate phosphate acceptor level; Alkaline phosphatase, tissue-nonspecific isozyme (Homo sapiens), P05186; purified TNAP, CDP-star luminescence, 100 mM DEA, 30 min; hits give high values; scale: 0 levamisole-inhibited, 1 vehicle-only enzyme; activation factor at 20 µM; 64,000 tested, under 10 active;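 active = activation factor of at least 2 at 20 µM, relative to controls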
Target sequence (P05186 whole entry, looked up): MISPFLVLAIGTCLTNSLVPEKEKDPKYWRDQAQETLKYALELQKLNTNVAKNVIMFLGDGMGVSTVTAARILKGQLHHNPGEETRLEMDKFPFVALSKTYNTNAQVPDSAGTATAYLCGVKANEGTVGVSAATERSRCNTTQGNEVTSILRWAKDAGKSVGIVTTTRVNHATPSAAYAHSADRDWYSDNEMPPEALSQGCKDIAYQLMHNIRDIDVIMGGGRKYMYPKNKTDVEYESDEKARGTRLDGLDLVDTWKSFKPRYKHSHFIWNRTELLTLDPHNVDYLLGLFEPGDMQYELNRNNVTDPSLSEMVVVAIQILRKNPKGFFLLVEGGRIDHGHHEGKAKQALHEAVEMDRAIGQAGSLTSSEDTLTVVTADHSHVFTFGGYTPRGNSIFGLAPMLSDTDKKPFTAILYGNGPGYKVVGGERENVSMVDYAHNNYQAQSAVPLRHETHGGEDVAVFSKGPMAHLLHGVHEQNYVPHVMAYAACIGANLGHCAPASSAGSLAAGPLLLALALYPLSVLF
Calb biofilm kill: clotrimazole potentiators killing Candida biofilms, primary screen, with clotrimazole, Alamar Blue; inhibition, % at 6 µM; C. albicans biofilm + clotrimazole; 0.14% of 85,000 active;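 active = inhibition above 20%; inactive = inhibition below 20%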;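 note: preformed 24 hr biofilms exposed to compound for 48 hr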
PLAP activator: PLAP enzyme activators, biochemical, luminescence, HTS; Alkaline phosphatase, placental type (Homo sapiens), P05187; purified PLAP enzyme, luminescent substrate read-out; hits give high values; activation fold at 20 µM; 1.2% of 96,000 active; AID 696, 2007; in the data active = activation fold above about 2
HePTP inhibitor: inhibitors of human HePTP phosphatase, primary screen, biochemical, absorbance, leukemia target; 0.64% of 110,000 active; recombinant HePTP phosphatase activity, OD absorbance; Tyrosine-protein phosphatase non-receptor type 7 (Homo sapiens), P35236; inhibition, % at 20 µM; in the data active = inhibition above about 50%
Numbers stand for hits; i = inactive; nt = not tested or not shown. The entries come from a sample that favours hits as a whole.

SMILES | D1 allo mod | hDAT+cocaine | TNAP act DEA | Calb biofilm kill | PLAP activator | HePTP inhibitor
COc1ccccc1N1CCN(/N=C\c2cccs2)CC1 | nt | nt | nt | nt | nt | i
Cc1ccc(S(=O)(=O)NCC(C)NS(=O)(=O)c2ccc(C)cc2)cc1 (stereo not drawn) | i | -8.2 | i | i | i | i
NC(=O)C1CCN(C(=O)CN(c2cccc(C(F)(F)F)c2)S(=O)(=O)c2ccccc2)CC1 | -2.3 | i | i | i | i | i
O=C(Nc1ccc2c(c1)nc1n2CCSC1)c1ccccc1 | -3.7 | i | i | i | i | i
Cc1c(C(=O)O)cccc1-n1c(C)ccc1C | nt | nt | nt | nt | nt | 104
Nn1c(-c2ccco2)n[nH]c1=S | i | i | i | i | i | i
COc1ccccc1CNc1ncnc2nc[nH]c12 | i | i | i | i | 2.1 | i
COc1cccc(/C=N/NC(=O)CO/N=C(\C)c2cccs2)c1OC | nt | 3.2 | nt | i | i | nt
CN1CCN(Cc2cc(COCc3ccccc3)c3cccnc3c2O)CC1 | i | i | i | i | 2.2 | i
CCOc1ccc(N(C(C)C(=O)NC2CCCCCC2)S(C)(=O)=O)cc1 (stereo not drawn) | i | i | i | nt | i | i
c1ccc(-c2csc(NNC3=NCCCCC3)n2)cc1 | nt | i | nt | i | 2.1 | nt
COCCN1Cc2cccc(C(=O)Nc3cc(C)cc(C)c3)c2C1=O | i | 1.8 | i | i | i | i
COCCn1c(SCCCc2ccccc2)nc2c1c(=O)[nH]c(=O)n2C | i | i | i | i | i | i
NC(=O)c1ccccc1N=Cc1cc([N+](=O)[O-])ccc1O | nt | nt | nt | nt | nt | i
O=C(c1cccn2c(=O)c3ccccc3nc12)N1CCN(Cc2ccc3c(c2)OCO3)CC1 | i | 3.2 | i | i | i | i
COc1cc(Br)c(/C=C2\C(=O)N(c3ccc(S(N)(=O)=O)cc3)N=C2C)cc1OC | nt | nt | nt | nt | nt | i
Cc1ccc(OCC(=O)Nc2ccc(C)c(Cl)c2)c(Br)c1 | nt | nt | nt | nt | nt | i
CCOC(=O)c1ccc(NC2=C(C(=O)C(F)(F)F)CCCC2)cc1 | nt | nt | nt | nt | nt | i
C[C@H]1c2cccc(O)c2C(O)=C2C(=O)[C@]3(O)C(O)=C(C(N)=O)C(=O)[C@@H](N(C)C)[C@@H]3[C@@H](O)[C@@H]21 | nt | i | nt | nt | nt | nt
O=[N+]([O-])c1cccc(CN2CCN(S(=O)(=O)c3ccc(Cl)cc3)CC2)c1 | nt | nt | nt | nt | nt | 102
CCOC(=O)/C(=C/c1c[nH]c2ccccc12)C(C)=O | nt | nt | nt | nt | nt | i
COc1ccc(NC(=O)c2cc(-c3ccc(C)o3)nc3ccccc23)c(OC)c1 | nt | nt | nt | nt | nt | i
CC(C)(C)c1ccc(-c2noc(CCC(N)=O)n2)cc1 | -3.5 | i | i | i | i | i
CCCCCC(=O)Nc1ccc(N2CCN(CC)CC2)c(Cl)c1 | -4.6 | i | i | nt | i | i
COC(=O)c1ccc(C(=O)Nc2cc(Cl)ccc2Cl)cc1NC(=O)C(C)Oc1ccccc1 (stereo not drawn) | nt | nt | nt | nt | nt | 66
SMILES | D1 allo mod | hDAT+cocaine | TNAP act DEA | Calb biofilm kill | PLAP activator | HePTP inhibitor
COc1ccc(Br)cc1CN1CCN(Cc2ccc(OC)c(OC)c2OC)CC1 | nt | nt | nt | nt | nt | i
COc1ccc(/C=C2/SC(=Nc3ccccc3)NC2=O)cc1O | nt | nt | nt | nt | nt | i
Cc1nn(-c2ccccc2C(=O)O)c(=O)c2ccccc12 | i | i | i | i | i | i
O=C(Nc1ccccc1C(=O)Nc1ccccc1Cl)c1ccco1 | nt | nt | nt | nt | nt | i
CC(C)CCn1c(SCCc2ccccc2)nc2c1c(=O)[nH]c(=O)n2C | i | i | i | i | i | i
O=C(/C=C/c1ccco1)Nc1ccc(Cl)cc1C(=O)O | nt | nt | nt | nt | nt | 101.5
Cc1oc2cc(OCC(=O)O)ccc2c(=O)c1Oc1ccccc1 | i | i | i | i | i | i
CCCCCCC(c1c(C)n(C)n(-c2ccccc2)c1=O)c1c(C)n(C)n(-c2ccccc2)c1=O | i | 3.2 | i | i | nt | i
Cc1nnc(SCC(=O)N2c3ccccc3Sc3ccccc32)n1N | i | i | i | i | i | i
CO/N=C/C(C#N)c1ncc(C(F)(F)F)cc1Cl (stereo not drawn) | nt | -2.5 | nt | nt | i | nt
Clc1ccc(-c2csc(NNC3=NCCCCC3)n2)cc1 | nt | i | nt | i | i | nt
Cc1ccc(-c2nc3cc(NC(=O)c4ccccc4I)ccc3o2)c(C)c1 | nt | nt | nt | nt | nt | i
COC(=O)CCC(=O)OC1(C)C(=O)C=C2C=C(C3CC3)N(CC3CC3)C=C2C1=O (stereo not drawn) | nt | i | nt | nt | nt | nt
O=C1N/C(=N\N=C\c2ccco2)SC1Cc1cc(Cl)ccc1Cl (stereo not drawn) | nt | nt | nt | nt | nt | i
Cc1cccc(C)c1NC(=O)c1cc2ccccc2o1 | nt | nt | nt | nt | nt | i
CC(=O)Nc1ccc(C2=N/C(=C/c3ccc(Br)cc3)C(=O)O2)cc1 | nt | nt | nt | nt | nt | i
Cc1cccc(C)c1N1C(=O)c2ccccc2C1=O | i | i | i | 40 | i | i
O=C(Nc1ccccc1)c1ccc(NCc2ccco2)c(S(=O)(=O)N2CCOCC2)c1 | i | i | i | i | i | i
COc1ccc(C(=O)N2CCN(CCCc3ccccc3)CC2)cc1 | nt | nt | nt | nt | nt | i
C/C(CC(=O)Nc1ccc(N(C)C)cc1)=N\NC(=O)c1ccccn1 | nt | i | nt | nt | 2 | nt
O=C(CSc1ccc(C(F)(F)F)cc1[N+](=O)[O-])Nc1ccccc1 | nt | i | nt | nt | i | 105
Cc1ccc2[nH]c3c(NCc4ccco4)ncnc3c2c1 | -3.6 | i | i | i | i | i
O=C(O)C1Nc2c(Cl)cc(Cl)cc2C2C=CCC12 (stereo not drawn) | nt | nt | nt | nt | nt | 103
Cc1cc(S(=O)(=O)N2CCN(Cc3ccc4c(c3)OCO4)CC2)cc(C)c1N1CCCC1=O | -4.6 | i | i | i | i | i
CCc1ccc(N2CC(C(=O)N/N=C/c3ccc(C(=O)OC)cc3)CC2=O)cc1 (stereo not drawn) | nt | nt | nt | nt | nt | i
SMILES | D1 allo mod | hDAT+cocaine | TNAP act DEA | Calb biofilm kill | PLAP activator | HePTP inhibitor
CCOc1ccc2ccccc2c1C=C1C(=O)NC(=S)NC1=O | nt | nt | nt | nt | nt | i
CCCCCOC(=O)C1=C(C)NC(=S)NC1c1ccccc1 (stereo not drawn) | nt | nt | nt | nt | nt | 63
COc1cc2nc(CN(C)Cc3nc4ccccc4c(=O)[nH]3)[nH]c(=O)c2cc1OC | nt | i | nt | nt | nt | nt
Clc1cccc(-c2ccc(/C=N/n3cnnc3)o2)c1 | -5.1 | i | i | i | i | i
CC/C(=C\C(=O)c1ccncc1)Nc1ccc(O)cc1 | i | 3 | i | i | i | i
Cc1cc(C(=O)COC(=O)c2ccc3c(c2)OCCO3)ccc1Br | nt | nt | nt | nt | nt | i
COc1ccc(S(=O)(=O)Nc2ccc(Oc3ccccc3)cc2)cc1Br | nt | nt | nt | nt | nt | i
O=C(c1cc(-c2ccccc2)nc2ccccc12)N1N=C(C(F)F)CC1(O)C(F)F (stereo not drawn) | nt | 2.9 | nt | nt | i | nt
CCn1c2ccccc2c2cc(CN3CCN(C(=O)c4ccc(OC)c(OC)c4)CC3)ccc21 | nt | nt | nt | nt | nt | i

Screening data: PubChem, several laboratories
